Experimental data: the supplement of paper PMC9694430
Where a name gives a salt, the structure may show the parent alone.

Legend:
Assay in all cases: thermal shift delta Tm vs DMSO control; higher = stronger stabilization (binding)
Conditions in all cases: 12.5 µM; protein concentration 2 µM
LOC_OS04G57630-cb004 = system: LOC_OS04G57630-cb004
Outline: (§1)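 Rice kinase domain constructs were expressed in E. coli, purified, and tested by differential scanning fluorimetry with compound added in DMSO. Each well of a 96-well plate held 19.5 μl of 2 μM kinase in 100 mM potassium phosphate pH 7.5, 150 mM NaCl, 10% glycerol and 5 × SYPRO Orange, and fluorescence was read from 25°C to 95°C at 0.05°C/s. The melting temperature shift is the mean of triplicates, taken against protein with DMSO alone after Boltzmann fitting.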

LOC_OS05G07850-cb002 = system: LOC_OS05G07850-cb002
Outline: as §1

LOC_OS05G16824-cb004 = system: LOC_OS05G16824-cb004
Outline: as §1

LOC_OS05G28520-cb001 = system: LOC_OS05G28520-cb001
Outline: as §1

LOC_OS05G30820-cb001 = system: LOC_OS05G30820-cb001
Outline: as §1

LOC_OS05G43570-cb004 = system: LOC_OS05G43570-cb004
Outline: as §1

LOC_OS06G16330-cb003 = system: LOC_OS06G16330-cb003
Outline: as §1

LOC_OS06G22820-cb001 = system: T1, LOC_OS06G22820-cb001
T1 sequence (whole entry): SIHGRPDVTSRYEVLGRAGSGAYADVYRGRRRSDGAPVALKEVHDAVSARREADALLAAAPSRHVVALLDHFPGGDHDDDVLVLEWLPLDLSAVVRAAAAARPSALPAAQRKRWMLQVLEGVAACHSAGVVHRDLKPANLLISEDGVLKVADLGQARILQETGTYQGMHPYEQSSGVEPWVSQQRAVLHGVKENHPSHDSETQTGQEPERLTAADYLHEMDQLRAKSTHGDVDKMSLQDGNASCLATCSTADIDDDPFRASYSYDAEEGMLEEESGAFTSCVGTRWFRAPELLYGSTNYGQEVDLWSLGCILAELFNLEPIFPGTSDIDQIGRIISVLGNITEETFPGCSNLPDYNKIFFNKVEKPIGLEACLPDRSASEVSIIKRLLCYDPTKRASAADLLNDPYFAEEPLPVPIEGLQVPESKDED
Outline: as §1

LOC_OS07G06570-cb004 = system: LOC_OS07G06570-cb004
Outline: as §1

LOC_OS07G07230-cb001 = system: LOC_OS07G07230-cb001
Outline: as §1

Sequence of LOC_OS06G16330-cb003 (as listed by the source): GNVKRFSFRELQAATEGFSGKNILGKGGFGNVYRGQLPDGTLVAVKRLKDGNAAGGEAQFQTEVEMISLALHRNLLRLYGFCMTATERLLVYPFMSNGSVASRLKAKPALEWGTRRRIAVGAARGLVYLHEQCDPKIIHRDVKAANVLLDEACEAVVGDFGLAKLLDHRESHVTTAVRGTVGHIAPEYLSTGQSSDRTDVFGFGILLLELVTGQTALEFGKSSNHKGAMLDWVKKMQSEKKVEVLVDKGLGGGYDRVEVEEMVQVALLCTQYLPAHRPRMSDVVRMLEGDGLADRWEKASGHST

Row | Compound | thermal shift delta Tm (LOC_OS04G57630-cb004) [°C] | thermal shift delta Tm (LOC_OS05G07850-cb002) [°C] | thermal shift delta Tm (LOC_OS05G16824-cb004) [°C] | thermal shift delta Tm (LOC_OS05G28520-cb001) [°C] | thermal shift delta Tm (LOC_OS05G30820-cb001) [°C] | thermal shift delta Tm (LOC_OS05G43570-cb004) [°C] | thermal shift delta Tm (LOC_OS06G16330-cb003) [°C] | thermal shift delta Tm (LOC_OS06G22820-cb001) [°C] | thermal shift delta Tm (LOC_OS07G06570-cb004) [°C] | thermal shift delta Tm (LOC_OS07G07230-cb001) [°C]
1 | C[C@H](Nc1ncnc2nc[nH]c12)c1cc2cccc(Cl)c2c(=O)n1-c1ccccc1 [Duvelisib (IPI-145, INK1197)] | -0.24 | 0.17 | 0.84 | 0.82 | 0.45 | 0.49 | 0.28 | 0.69 | 0.07 | 12.2
2 | CNC(=O)c1nn(C)c2c1C(C)(C)Cc1cnc(Nc3ccc(N4CCN(C)CC4)cc3)nc1-2 | 3.76 | 6.76 | 7.67 | 4.23 | 0.45 | 0.22 | 4.37 | 0.43 | 0.26 | 0.04
3 | CO[C@H]1CC[C@H](N2C(=O)CNc3ncc(-c4ccc(C(C)(C)O)nc4)nc32)CC1 | -0.07 | 0.66 | -2.4 | 0.49 | 0.29 | 0.48 | -0.57 | 0.55 | 0.79 | 0.66
4 | CC1(C)OCCn2c1nc1c(N3CCOCC3)nc(-c3cnc(N)nc3)nc12 | 0.29 | 1.01 | -0.61 | 0.5 | 0.57 | 0.76 | 2.07 | 0.14 | 1.2 | 0.43
5 | O=c1nc(N2CCOCC2)oc2c(-c3cccc4c3sc3ccccc34)cccc12 | -0.05 | 1.07 | 1.26 | -0.27 | -0.09 | -0.65 | -1.74 | 0.33 | 0.14 | 0.66
6 | CS(=O)(=O)N1CCc2c(-c3cnc(N)nc3)nc(N3CCOCC3)nc21 | 0.4 | 2.27 | 0.4 | 0.43 | 0.79 | 0.7 | 0.69 | 0.66 | 0.72 | -0.05
7 | O=C(c1ccc(F)c(F)c1Nc1ccc(I)cc1F)N1CC(O)([C@@H]2CCCCN2)C1 [Cobimetinib (GDC-0973, RG7420)] | 0.22 | 0.2 | -1.19 | 0.07 | 0.47 | 0.39 | -0.17 | 0.43 | 1.59 | 0.43
8 | COc1cc2nccc(Oc3ccc(NC(=O)C4(C(=O)Nc5ccc(F)cc5)CC4)cc3)c2cc1OC | 2.62 | 12.8 | 3.14 | 7.75 | 0.54 | 0.51 | 5.17 | 1.2 | 0.82 | 0.35
9 | CC(=O)Nc1cccc(-n2c(=O)n(C3CC3)c(=O)c3c(Nc4ccc(I)cc4F)n(C)c(=O)c(C)c32)c1 | 0.23 | 0.88 | -0.98 | 0.48 | 0.42 | 0.15 | -0.52 | 0.44 | 0.26 | -0.16
10 | CNC(=O)c1cc(Oc2ccc(NC(=O)Nc3ccc(Cl)c(C(F)(F)F)c3)cc2)ccn1 [Sorafenib Tosylate] | 1.2 | 9.63 | 1.35 | 1.33 | 0.5 | 1.5 | 1.91 | 2.15 | 1.66 | 0.6
11 | C[C@@H]1CN(CC(=O)Nc2ccc3c(c2)Cc2cccc(-c4cc(=O)cc(N5CCOCC5)o4)c2S3)C[C@H](C)O1 | -0.04 | 0.16 | -0.46 | -0.13 | 0.31 | 0.21 | -0.2 | 0.77 | 1.02 | -0.36
12 | COc1ccc(CC(=O)Nc2nc3c(s2)CCc2ccccc2-3)cc1OC | 0.43 | 1.41 | 2.09 | 0.12 | 0.13 | 0.04 | -0.23 | 0.35 | 1.1 | 0.06
13 | N#C/C(=C\c1ccc(O)c(O)c1)C(=O)NCc1ccccc1 [AG-490 (Tyrphostin B42)] | -1.22 | -1.56 | -18.1 | 1.95 | 0.64 | 0.9 | -0.03 | 1 | 2.29 | 0.61
14 | Cn1cnc2c(F)c(Nc3ccc(Br)cc3F)c(C(=O)NOCCO)cc21 | 0.45 | 1.86 | -1.71 | 0.55 | 0.44 | 0.51 | -0.03 | 0.61 | 1.32 | -0.18
15 | Cc1c(NC(=O)c2ccc(C(C)(C)C)cc2)cccc1-c1cn(C)c(=O)c(Nc2ccc(C(=O)N3CCOCC3)cc2)n1 | 0.37 | 0.29 | 0.48 | 0.5 | 0.18 | 0.64 | 0.07 | 0.84 | 1.05 | -0.21
16 | CNc1nc(Nc2cn(C(C)(C)C#N)nc2C)ncc1C(F)(F)F | 0.21 | 3.12 | 1.76 | 0.47 | 0.36 | 0.56 | 0.81 | 0.4 | 0.68 | -0.13
17 | CNC(=O)c1cc(Oc2ccc3nc(N[C@@H]4CCCC[C@H]4O)sc3c2)ccn1 | 0.41 | 0.33 | 2.01 | 0.77 | 0.47 | 0.57 | 0.27 | 0.57 | 0.18 | 0
18 | CCS(=O)(=O)c1cccc(-c2cc(C(=O)NC3CCN(C)CC3)c(C)c3[nH]c4ncc(C)cc4c23)c1 | 2.61 | 13.6 | 10.6 | 2.38 | 3.26 | 0.4 | 8.47 | -0.41 | 0.61 | 0.94
